In PubChem BioAssay AID686964 (The Scripps Research Institute Molecular Screening Center, 2013):
Out of some 370,000 compounds screened, about 1,100 (0.3%) were called active. The sample as a whole holds a higher share of actives than the screen did. Values without a mark were called inactive. Rule as the data show it: active = inhibition above about 13%; inactive = the rest.

The compounds below were run against Methyl-CpG-binding domain protein 2 (Homo sapiens) (UniProt Q9UBB5) (assay: inhibitors of MBD2 binding to methylated DNA, primary screen, biochemical, TR-FRET, DNA-binding domain, human (AID 686964)). Conditions: MBD2 binding to methylated oligonucleotide, at 4.4 µM, active compounds read high.
Sequence of Methyl-CpG-binding domain protein 2 (Homo sapiens) (Q9UBB5 whole entry, looked up, the tested form may be a part): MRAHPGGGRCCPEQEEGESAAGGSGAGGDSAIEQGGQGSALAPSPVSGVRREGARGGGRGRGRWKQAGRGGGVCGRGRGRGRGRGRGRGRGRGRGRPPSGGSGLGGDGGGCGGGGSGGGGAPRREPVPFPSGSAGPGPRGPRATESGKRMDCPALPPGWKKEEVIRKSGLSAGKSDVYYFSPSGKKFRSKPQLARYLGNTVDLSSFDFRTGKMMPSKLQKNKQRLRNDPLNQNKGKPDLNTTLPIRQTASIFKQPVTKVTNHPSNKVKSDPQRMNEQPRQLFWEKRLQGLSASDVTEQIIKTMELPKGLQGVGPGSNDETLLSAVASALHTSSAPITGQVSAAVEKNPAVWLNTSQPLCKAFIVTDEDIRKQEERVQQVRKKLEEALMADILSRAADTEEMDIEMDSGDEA

Structure (SMILES)	inhibition
COc1ccc(CNC(=O)c2c[nH]c3c(OC)cc(OC)cc3c2=O)cc1	23.4% (active)
Cc1c(C=O)n(C)n(-c2ccccc2)c1=O	14.6% (active)
CN1C(=O)CN2CCc3ccccc3C2c2cc(Cl)ccc21 (configuration not stated)	-5.25%
CS(=O)(=O)N(C(=O)NC(=O)NC1CCS(=O)(=O)C1)C1CCCCC1 (configuration not stated)	0.13%
Cc1cccc(CN2CCN(C3CN(Cc4ccccc4)S(=O)(=O)C3)CC2)c1 (configuration not stated)	1.18%
C[C@H](O)[C@@H]1CN2CCc3ccc(-c4ccc5c(c4)OCO5)cc3[C@@H]2C[C@@H]1N(C)C(=O)C1CCCCC1	-1.38%
O=c1ccc2c(-c3ccccc3S(=O)(=O)O)c3ccc(O)c(O)c3oc-2c1O	97.2% (active)
CCn1c2ccccc2c2cc(NC(=O)CSc3nnc(-c4ccccc4)n3-c3ccc(C)cc3)ccc21	1.63%
O=C(CCCCCN1C(=O)C2C3C=CC(C3)C2C1=O)Nc1ccccn1 (configuration not stated)	-4.13%
COC(=O)c1cccc(C(=O)N2CCCC(Nc3ccc4c(c3)OCCO4)C2)c1 (configuration not stated)	4.97%
O=C(NCCCc1ccccc1)[C@H](Cc1ccccc1)NC1(C(=O)NCCc2c[nH]c3ccccc23)CCC1	-4.2%
CC(=O)c1ccccc1NC(=O)COC(=O)C1COc2ccccc2O1 (configuration not stated)	28.3% (active)
Cc1cc(OCc2cc(C(=O)NCc3cc(C(C)C)no3)no2)cc(C)c1Cl	4.94%
CCC(=O)Nc1cccc(C2=NOC3(C2)C[C@@H](C(N)=O)N(C(=O)c2cc([N+](=O)[O-])cc([N+](=O)[O-])c2C)C3)c1 (some centres not stated)	-0.08%
C=CCN1C(=O)[C@@H](CC(=O)N2CCN(C(=O)OCC)CC2)[C@]2(C(=O)OCC)CCCCC/C=C/12	4.9%
O=C(CSc1nncn1-c1cccnc1)N1CCOCC1	2.16%
O=C(CNC(=O)OCc1ccccc1)NC1CCCCNC1=O (configuration not stated)	0.98%
CCN1CCN(C(=O)N(Cc2ccc(Cl)cc2)S(=O)(=O)c2ccc(C)cc2)CC1	2.19%
O=P(c1cccs1)(c1cccs1)c1cccs1	0.79%

Structure (SMILES)	inhibition
Cc1cc(C)nc(NC(=S)N2CCN(c3ccc(C(F)(F)F)cn3)CC2)c1	-0.18%
CCOc1cc(NC(=O)c2ccccc2C(=O)O)c(OCC)cc1NC(=O)c1ccccc1F	0.6%
COC(=O)[C@]1(C#N)CC(=O)N(CC2CCCCC2)[C@@H]1c1ccccc1	-3.31%
COC(=O)c1ccc2nc(-c3ccc(Cl)cc3)c(Cc3cccc(F)c3)n2c1	2.68%
CCc1c(-c2ccc(F)cc2)ncn1Cc1cccc(-c2ccccc2)c1	1.61%
Cc1ccc(NC(=O)C2CC(=O)N(c3ccc4c(c3)OCCO4)C2)cc1S(=O)(=O)N1CCCCCC1 (configuration not stated)	2.94%
CCn1c(=O)n2n(c1=O)[C@@]1(C=C3CCCC[C@H]32)N=C(NC(=O)c2ccccc2)N(Cc2ccccc2)[C@H]1Cc1ccccc1	-2.62%
O=C(OC12CCCN(C1)/C(=C/c1cccnc1)C2)C1CCCC1 (configuration not stated)	-0.45%
CCOC(=O)C1C(=O)OC2(CCCC2)C1C(=O)OCC (configuration not stated)	19.3% (active)
C=CS(=O)(=O)N(Cc1nnn(Cc2ccccc2)c1Br)[C@H](C(=O)OC)C(C)C	-4.08%
Cc1cccc(CN2CCN(C3CN(Cc4cn(Cc5cc(C)cc(C)c5)nn4)S(=O)(=O)C3)CC2)c1 (configuration not stated)	17.4% (active)
CCN(C(=O)[C@@H](C1CC1)[C@@H](O)c1ccc2ccccc2c1)c1ccccc1	3.52%
CCOC(=O)C1C(=O)NCC1c1ccccc1 (configuration not stated)	-0.38%
CC(C)(C)NC(=O)COC(=O)c1cc(Cl)ccc1[N+](=O)[O-]	-1.21%
COc1ccc(CNC(=O)c2cc(C(=O)C3CC3)c[nH]2)cc1	1.85%
CC(C)C(C#CC1CC1)N(Cc1ccc2c(c1)OCO2)C(N)=NC(=O)/C=C/c1cccc(C(F)(F)F)c1 (configuration not stated)	-0.7%
COC(=O)c1cn(C)c2ccc(S(=O)(=O)N3CC(C)CC(C)C3)cc2c1=O (configuration not stated)	21.1% (active)
Cc1ccc(CNC(=O)CC(NC(=O)c2ccccc2)c2ccccc2)cc1 (configuration not stated)	-3.58%
Nc1ccn([C@@H]2O[C@H](C(=O)N[C@H]3CCCCNC3=O)[C@@H](O)[C@H]2O)c(=O)n1	-2.88%

Structure (SMILES)	inhibition
O=C(CCl)NC1CCCCN(Cc2cccc(C(F)(F)F)c2)C1=O (configuration not stated)	3.06%
Cc1ccc(S(=O)(=O)NCCSC(C)(C)C)cc1	0.35%
CCC(NC(=O)C1C2C=CC3(CN(Cc4ccccc4)C(=O)C13)O2)c1ccccc1 (configuration not stated)	0.25%
CCOc1ccc(-n2c(SCC(=O)Nc3ccc(OC)cc3)nc3sc4c(c3c2=O)CCN(C)C4)cc1	23.5% (active)
COc1ccc2c(c1)c(=Cc1ccc(N(C)C)cc1)c1cc(-c3ccccc3)[n+](C)n12	29.6% (active)
CN(C)[C@@H]1C(=O)C(C(N)=O)=C(O)[C@@]2(O)C(=O)C3=C(O)c4c(O)ccc(Cl)c4[C@@H](O)[C@H]3C[C@@H]12	17.8% (active)
CCCCCCCCN1C(=O)[C@@H](CC(=O)NCc2ccccc2)C[C@@]2(C(=O)OC)C1=C[C@H](C(C)(C)C)O[C@@H]2C	3.75%
COc1ccc(S(=O)(=O)N2CCOCC2)cc1NC(=O)c1ccc(OCC(C)C)c(OC)c1	0.42%
CCOc1ccc(N(CC(=O)NCCOc2ccccc2OC)S(=O)(=O)c2ccccc2)cc1	15.1% (active)
CCC(CC)C(C(=O)NC1CCCC1)N1CCN(c2cc(C)nc3ccccc23)CC1 (configuration not stated)	-3.59%
COc1ccc(-n2cc(-c3ccccc3)c3c(=S)nc[nH]c32)cc1	14% (active)
COC(=O)Cc1ccc(OC2(C)CCN(Cc3ccc4c(c3)OCCO4)C2)cc1 (configuration not stated)	5.04%
CCOC(=O)NC(C(F)(F)F)(C(F)(F)F)P(=O)(c1ccccc1)c1ccccc1	-1.87%
NC(=O)c1ncn([C@@H]2O[C@H](C(=O)O)[C@@H](O)[C@H]2O)n1	2.1%
COc1cccc(/C=C2\CC3(OC(C)=O)CCCN2C3)c1 (configuration not stated)	1.18%
O=S(=O)(NCC1CCCO1)c1cnc(Cl)c(Cl)c1 (configuration not stated)	4.2%
COc1ccc(Cl)cc1NC(=O)CCS(=O)(=O)c1ccc(Br)cc1	26.3% (active)
CC1CCCCC12NC(=O)N(CC(=O)Nc1ccc(S(=O)(=O)Nc3ncccn3)cc1)C2=O (configuration not stated)	5.36%
COc1ccccc1C(=O)NC1CCCCN(C(C)C)C1=O (configuration not stated)	6.15%
